Among the data in PubChem BioAssay are z-score values, retold here.
Further: test concentration not given here.

One assay can be described thus: basal RPMI8226 mitochondrial membrane potential changes, profiling panel, cell-based, JC-1 fluorescence, 24 h, 100 nL compound (AID 1169). The settings on record: RPMI8226 myeloma, JC-1 mitochondrial potential fluorescence, higher = more signal.
In the case of `CCOC(=O)[C@H]1[C@@H]2C(=O)N3CCC[C@H]3[C@H](O[Si](C(C)C)(C(C)C)C(C)C)[C@H]2C=C2CCN(S(=O)(=O)c3ccc(C)cc3)C[C@H]21`, the z-score was -1.06.

With `CC(CO)N1C(=O)[C@@H]2[C@H]3C(=O)OCC=C[C@H]3OC23C=CCN(C(C)(C)C)C(=O)[C@@H]13` (stereo partly drawn), the z-score was found to be 0.127.

Consider `O=C1C2C=CC(C(O)c3ccccc3)N(Nc3ccccc3F)C2C(=O)N1c1ccccc1` (stereo not drawn), for which the z-score is -1.04.

With `COCCOC(=O)N1C(=O)[C@@]2(c3cc(C#CC4=CCCCC4)ccc31)[C@H](c1ccc(O)cc1)N1[C@H](c3ccccc3)[C@H](c3ccccc3)OC(=O)[C@H]1[C@@H]2C(=O)N1CCN(c2ncccn2)CC1`, the z-score was determined as 0.736.

Take `CC(C)C(=C=CC[C@H](O)c1cccc(OCCO)c1)C[C@H](O)c1cc(Cl)cc(Cl)c1O`: the z-score is -0.527.

Turning to `O=C(NCc1ccccc1)[C@@H]1c2ccccc2C(=O)N(Cc2ccccc2C(F)(F)F)[C@H]1c1ccc(CO)cc1`, the z-score is 0.744.

`CC(C)Cc1ccc(CN2CC[C@@H](NC(=O)Nc3ccccc3)C2)cc1` showed a z-score of -1.11.

The molecule `CCC(CC)C(O)C1C=CC2C(=O)N(c3ccccc3)C(=O)C2N1Nc1ccc(C(C)C)cc1` (stereo not drawn) displayed a z-score of -0.0785.

The nature of a further assay: basal MM1S mitochondrial membrane potential changes, profiling panel, cell-based, JC-1 fluorescence, 24 h, 100 nL compound (AID 1170). The following applies: higher = more signal.
For the molecule `COc1ccc(C#Cc2ccc3c(c2)[C@]2(C(=O)N3)[C@H](c3ccc(O)cc3)N3[C@H](c4ccccc4)[C@H](c4ccccc4)OC(=O)[C@H]3[C@@H]2C(=O)O)cc1`, the z-score is -0.361.

As to `COC(=O)[C@@]1(Cc2ccccc2)[C@H]2c3cc(C(=O)N(C)C)n(CCN4CNCC4=O)c3C[C@H]2CN1C(=O)c1ccccc1`, the z-score was 1.46.

As to `O=C1OCC=C[C@H]2OC34C=CCN(Cc5ccccc5)C(=O)[C@H]3N(CCCCCCO)C(=O)[C@@H]4[C@@H]12` (stereo partly drawn), the z-score was -0.566.

`COc1cc2c(cc1OC)CN(C(=O)[C@@H]1[C@H]3C(=O)O[C@H](c4ccccc4)[C@H](c4ccccc4)N3[C@H](c3ccc(OCCO)cc3)[C@@]13C(=O)Nc1ccccc13)CC2` registered a z-score of -1.17.

In the case of `COCCOC(=O)N1C(=O)[C@@]2(c3cc(C#CC4=CCCCC4)ccc31)[C@H](C(=O)N1CCCCCCC1)[C@H]1C(=O)O[C@H](c3ccccc3)[C@H](c3ccccc3)N1[C@@H]2c1ccc(O)cc1`, the z-score is -0.272.

In the case of `C=CCC(OC(C)=O)[C@@H]1[C@@H](N(Cc2cc3ccccc3o2)C(=O)Cc2ccc(F)cc2)c2cc(OCCCO)ccc2N1C(=O)c1ccc2ccccc2c1` (stereo partly drawn), the z-score worked out at 0.687.

For `CCOC(=O)C[C@H]1[C@H](OC(=O)Cc2ccc3c(c2)OCO3)[C@@H](NC(=O)Cc2ccc(OC)cc2)c2cc(OCCCO)ccc2N1C(=O)c1ccc2ccccc2n1`, the z-score was found to be 0.819.

With `COCCOC(=O)N1C(=O)[C@@]2(c3cc(C#Cc4ccc(OC)cc4)ccc31)[C@H](c1ccc(O)cc1)N1[C@H](c3ccccc3)[C@H](c3ccccc3)OC(=O)[C@H]1[C@@H]2C(=O)N1CCCCCCC1`, the z-score was -0.414.

Consider `COC(=O)[C@@]1(Cc2ccccc2)[C@H]2c3cc(C(=O)N(C)C)n(Cc4c(CO)[nH]cc(C)c4=O)c3C[C@H]2CN1C(=O)c1ccccc1`, for which the z-score is -0.491.

Molecule `CN(C)C(=O)[C@]1(CCS(=O)(=O)c2ccccc2)N=C(c2ccc(OCCCO)cc2)O[C@@H]1c1ccccc1N=[N+]=[N-]` showed a z-score of -0.809.

Molecule `CCCCCCc1nc(-c2cc(C)c(OC)c(C)c2)c(C)c2c1[Si](C(C)C)(C(C)C)OC2` returned a z-score of -1.6.

`CC(C)C[C@@H]1NC(=O)[C@@H]2C[C@H](C(=O)NCCCCCN)[C@H](c3ccc(O)cc3)N2C1=O` had a z-score of 0.698.

The molecule `C[C@H]1NC(=O)[C@@]23C(=O)N[C@@H](Cc4ccccc4)C2[C@H](C)[C@@]2(C)O[C@H]2C3/C=C/C/C=C\CNC(=O)[C@H](Cc2ccccc2)NC1=O` (stereo partly drawn) displayed a z-score of 1.02.

For `C=CC[C@]1(C(=O)NCCN2CCOCC2)N=C(c2ccc(OCCCO)cc2)O[C@H]1c1ccccc1CN=[N+]=[N-]`, the z-score was -0.244.

The molecule `O=C1O[C@H](c2ccccc2)[C@H](c2ccccc2)N2[C@H]1[C@@H](C(=O)Nc1nc3ccccc3s1)[C@]1(C(=O)Nc3ccccc31)[C@H]2c1ccc(OCCO)cc1` registered a z-score of -1.83.

In turn, `CN1C(=O)C2C=CC(C(O)c3cccc(O)c3)N(Nc3ccccc3)C2C1=O` (stereo not drawn) returned a z-score of -0.179.

Turning to `C=C(COC)/C(=C/C[C@H](OC(=O)c1ccncc1)c1ccccc1OCCO)c1cnc2ccccc2c1`, the z-score is -0.0279.

The molecule `[N-]=[N+]=Nc1ccccc1[C@@H]1OC(c2ccc(OCCCO)cc2)=N[C@]1(Cc1ccccc1)C(=O)NCC(O)CO` (stereo partly drawn) displayed a z-score of -0.318.

On to `CCOc1cc(C(O)C2C=CC3C(=O)N(C)C(=O)C3N2Nc2ccccc2)ccc1O` (stereo not drawn), for which the z-score is -0.536.

`CCOC(=O)C1=C[C@@H](c2ccccc2)N(S(=O)(=O)c2ccc(C)cc2)[C@H]1c1ccccc1Cl` had a z-score of 0.38.

The molecule `COC(=O)c1c2oc(c1C(=O)OC)C(=O)N(Cc1ccccc1)Cc1cn(nn1)C[C@H](Cc1ccccc1)NC(=O)N[C@H](CO)CC2` gave a z-score of -0.62.

In turn, `O=C(CS)NCCCCCNC(=O)[C@@H]1C[C@@H]2C(=O)N3CCC[C@H]3C(=O)N2[C@@H]1c1cccc(OCCO)c1` had a z-score of 0.305.

The molecule `C=C[C@@H](COC(C)=O)N(C(=O)OC(C)(C)C)S(=O)(=O)c1ccc(Br)cc1` yielded a z-score of -0.624.

Regarding `COc1cccc(/C=C/C=O)c1`, the z-score was -0.253.

The molecule `COc1ccc(CN(C2=CC[C@@]3(C(N)=O)C(=O)C(Cl)=C(Cl)C(=O)[C@@]3(C#N)C2)S(=O)(=O)c2ccc(Br)cc2)cc1` gave a z-score of -2.06.

On to `O=C1O[C@@H](c2ccccc2)[C@@H](c2ccccc2)N2[C@@H](c3ccc(O)cc3)[C@]3(C(=O)Nc4ccc(C#CC5=CCCCC5)cc43)[C@@H](C(=O)NC[C@H](O)c3ccccc3)[C@H]12`, for which the z-score was -1.1.

Turning to `Cc1ccccc1C(O)C1C=CC2C(=O)N(C)C(=O)C2N1N(c1ccccc1)c1ccccc1` (stereo not drawn), the z-score was -0.41.

`CCOC(=O)[C@H]1[C@@H]2C(=O)N3CCC[C@H]3[C@H](O[Si](C(C)C)(C(C)C)C(C)C)[C@H]2C=C2CCN(S(=O)(=O)c3ccc(C)cc3)C[C@H]21`: the z-score was -0.814.

Take `CC(CO)N1C(=O)[C@@H]2[C@H]3C(=O)OCC=C[C@H]3OC23C=CCN(C(C)(C)C)C(=O)[C@@H]13` (stereo partly drawn): the z-score was determined as 0.0965.

`O=C1C2C=CC(C(O)c3ccccc3)N(Nc3ccccc3F)C2C(=O)N1c1ccccc1` (stereo not drawn) came in with a z-score of -1.29.

`COCCOC(=O)N1C(=O)[C@@]2(c3cc(C#CC4=CCCCC4)ccc31)[C@H](c1ccc(O)cc1)N1[C@H](c3ccccc3)[C@H](c3ccccc3)OC(=O)[C@H]1[C@@H]2C(=O)N1CCN(c2ncccn2)CC1` showed a z-score of -0.587.

As to `CC(C)C(=C=CC[C@H](O)c1cccc(OCCO)c1)C[C@H](O)c1cc(Cl)cc(Cl)c1O`, the z-score is -0.826.

`O=C(NCc1ccccc1)[C@@H]1c2ccccc2C(=O)N(Cc2ccccc2C(F)(F)F)[C@H]1c1ccc(CO)cc1` had a z-score of -0.962.

Consider `CC(C)Cc1ccc(CN2CC[C@@H](NC(=O)Nc3ccccc3)C2)cc1`, for which the z-score was -3.26.

In the case of `CCC(CC)C(O)C1C=CC2C(=O)N(c3ccccc3)C(=O)C2N1Nc1ccc(C(C)C)cc1` (stereo not drawn), the z-score stood at 0.299.
